Test results: PubChem BioAssay AID602350 (Broad Institute, 2012);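 active = absorbance falls by 30% or more versus neutral controls, with a potency fitted within twice the top valid dose; inconclusive = no clear call, values can overlap the other calls; inactive = change opposite to expected direction, plus the rest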
Potency and affinity values are given separately.

target: Protein disulfide-isomerase (Homo sapiens) (UniProt P07237); assay: PDI inhibitors, insulin aggregation turbidity, dose response, biochemical, absorbance, cherry-picked samples (AID 602350); conditions: recombinant PDI insulin aggregation, absorbance 650 nm, 90 min; series mostly up to 19.5 µM; activity change, negative = inhibition: at the top concentration;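 note: 0% = neutral controls and -100% = rutin hydrate positive control wells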
Sequence (P07237 whole entry, looked up): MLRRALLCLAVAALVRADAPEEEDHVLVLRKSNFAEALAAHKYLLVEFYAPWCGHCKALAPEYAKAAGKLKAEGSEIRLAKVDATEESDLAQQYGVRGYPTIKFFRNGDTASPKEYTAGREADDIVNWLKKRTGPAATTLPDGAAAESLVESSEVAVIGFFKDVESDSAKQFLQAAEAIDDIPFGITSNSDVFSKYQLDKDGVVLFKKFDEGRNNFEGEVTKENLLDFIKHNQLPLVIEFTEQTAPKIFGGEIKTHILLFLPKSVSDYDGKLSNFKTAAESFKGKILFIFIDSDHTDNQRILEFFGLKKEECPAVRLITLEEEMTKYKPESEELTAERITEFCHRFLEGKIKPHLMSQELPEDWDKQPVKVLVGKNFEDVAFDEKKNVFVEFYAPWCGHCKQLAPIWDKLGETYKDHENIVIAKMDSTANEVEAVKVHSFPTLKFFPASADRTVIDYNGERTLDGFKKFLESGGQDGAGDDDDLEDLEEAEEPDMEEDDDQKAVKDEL

Activity change, negative = inhibition, inactive:
C[C@@H]1CN([C@H](C)CO)C(=O)Cc2cc(NC(=O)Nc3ccccc3)ccc2O[C@H]1CN(C)Cc1ccccc1 3.58% [at 21 µM], Cc1cc(C)c(C)c(S(=O)(=O)N2CCC(C(=O)N(C)Cc3nc4ccccc4c(=O)[nH]3)CC2)c1C -2.56%, COc1ccccc1NS(=O)(=O)c1ccc(C)c(C(=O)NCC2(N(C)C)CCCCC2)c1 14%, Cc1cc(NC(=O)COC(=O)C2CC(=O)N(c3ccccc3)C2)no1 (configuration not stated) 8.6%, CC(=O)NC(Cc1c[nH]c2ccccc12)C(=O)OCC(=O)N1CCN(S(=O)(=O)c2ccc(Cl)cc2)CC1 (configuration not stated) -12.7%, CC(=O)c1cc(-c2ccccc2)n(CC(=O)Nc2cccc(C)c2)c1C 16.4%, O=C(CN1C(=O)NC2(CCCC2)C1=O)Nc1ccc(C(F)(F)F)cc1 4.1%, S=C(NCCc1ccccc1)Nc1ccccn1 12.8%, C[C@H]1CN([C@@H](C)CO)C(=O)Cc2cc(NC(=O)Nc3ccccc3)ccc2O[C@H]1CN(C)Cc1ccccc1 -15%, CCN1CCN(Cc2ccc(NC(=O)c3cc(NC(=O)c4cc(-c5ccc(OC)cc5)n[nH]4)cc(OC)c3)cc2C(F)(F)F)CC1 -3.51%, Cc1sc(NC(=O)CCl)c(C(=O)c2ccccc2)c1C 1.62%, CC[C@]12c3[nH]c4cc(-c5ccco5)ccc4c3CCN1C(=O)[C@@H](CC(=O)NCc1ccco1)C[C@@H]2C(=O)N1CCN(C(=O)c2ccco2)CC1 -7.56%, O=C1NC(Cc2ccc(O)cc2)c2nc3cc(Cl)ccc3c(=O)n2-c2ncccc21 (configuration not stated) -7.67%, CN1CCN(Cc2nc3ccccc3c(=O)n2Cc2nc(-c3ccc4ccccc4c3)cs2)CC1 -26.1%, CN(C)CCCN(C(=O)c1ccc(S(=O)(=O)N2CCc3ccccc32)cc1)c1nc2c(Cl)cccc2s1 -18.3%, CCCCn1c(SCC(=O)NC2CCS(=O)(=O)C2)nc2ccccc2c1=O (configuration not stated) 8.19%, CN(C)CCN(C(=O)c1ccc(S(=O)(=O)N2CCc3ccccc32)cc1)c1nc2ccc(F)cc2s1 -1.71%, NC1=NC[C@H](Cc2ccc(O)cc2)N1CC1CCCCC1 -5.19%, C[C@]12CC[C@H]3C(=CCc4cc(O)ccc43)[C@@H]1CCC2=O -15.9%, CN(C)C(=O)CSc1n[nH]c(-c2ccco2)n1 36.2%, COc1ccc(C2c3ccc(O)cc3Oc3ncn(Cc4ccco4)c(=N)c32)cc1OC (configuration not stated) -11.4%, Cc1ccc2c(c1)Oc1ccc(NC(=O)CCl)cc1C(=O)N2 -0.545%
